Screens deposited in PubChem by National Center for Advancing Translational Sciences (NCATS).
Sampled rows, rich in hits. Any-hit rate of the full collection: about 2.2%.
rTrxR1 inhibitor – rat TrxR1 inhibition; hit rate 1% among 390,000; O89049; recombinant rTrxR1, NADPH fluorescence consumption, selenite substrate; Potency, µM (doses to about 114 µM), inactives show top-dose activity change, negative = inhibition, actives largely listed as inhibitors; note: potency is the fitted concentration of half-maximal effect; % is set by controls: 0 for no effect and ±100 for the full control effect; nearly all actives have a fitted effect of over 65% in size
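Rat TrxR1 (90 nM in the dispensed reagent) was pre-reduced with 400 uM NADPH for 5 min at room temperature, then incubated with compound for 15 min. After 400 uM selenite was added, NADPH fluorescence (Ex 340/Em 450 nm) was followed for 8 min.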
mIDH1 inhibitor – inhibitors of human mutant IDH1 R132H | AID 602179 | IDH1-R132H enzyme, NADPH consumption, diaphorase/resazurin fluorescence | Potency, µM (highest dose often 76.6 µM), for inactives: at the top dose activity change, negative = inhibition, most hits filed as inhibitors | hit rate 0.093% among 390,000; note: potency is the fitted concentration of half-maximal effect; % is set by controls: 0 for no effect and ±100 for the full control effect; nearly all actives have a fitted effect of over 65% in size
Target sequence (O75874 whole entry R132H, stated change not applied): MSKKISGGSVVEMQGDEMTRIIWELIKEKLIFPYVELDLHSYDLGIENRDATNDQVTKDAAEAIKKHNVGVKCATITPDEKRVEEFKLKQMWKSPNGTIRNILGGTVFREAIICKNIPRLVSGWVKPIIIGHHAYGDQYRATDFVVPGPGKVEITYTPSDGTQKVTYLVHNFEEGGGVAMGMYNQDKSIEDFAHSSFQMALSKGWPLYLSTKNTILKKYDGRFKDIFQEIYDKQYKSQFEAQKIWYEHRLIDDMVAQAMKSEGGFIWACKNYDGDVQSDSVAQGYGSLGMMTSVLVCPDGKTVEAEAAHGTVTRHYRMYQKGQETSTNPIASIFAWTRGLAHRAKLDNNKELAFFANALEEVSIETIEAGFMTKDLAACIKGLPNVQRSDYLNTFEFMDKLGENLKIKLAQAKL
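IDH1-R132H (0.5 ug/mL dispensed) in pH 7.5 Tris buffer was preincubated 30 min with compound, then given a substrate mix of 0.016 mM NADPH and 2 mM alpha-KG for 80 min at room temperature; remaining NADPH was read by diaphorase/resazurin fluorescence.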
TrxR1 substrate – rat thioredoxin reductase 1 substrate activity | O89049 | purified TrxR1 substrate turnover, NADPH consumption readout | Potency, µM (top dose mostly 114 µM), for the others: at the highest dose activity change, negative = substrate turnover | hit rate 0.01% among 390,000 | AID 588456; note: potency is the fitted concentration of half-maximal effect; % is set by controls: 0 for no effect and ±100 for the full control effect; nearly all actives have a fitted effect of over 50% in size
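Rat TrxR1, dispensed at 90 nM, was prereduced with 400 uM NADPH (final) for 5 min at ~22 deg C, then incubated with compound 15 min before 400 uM selenite. A first-read NADPH fluorescence drop versus no-compound background flagged substrates.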
BRCA1 expr act – increases BRCA1 expression. MCF7-BRCA1-FFLuc reporter, luminescence, 48 h; response scale: scaled: vehicle 0%, 10 µM genistein 100%. Potency, µM (top dose mostly 46.1 µM), without a hit: at the highest dose activation, actives largely listed as activators. hit rate 1.1% among 380,000; note: potency is the fitted concentration of half-maximal effect; nearly all actives have a fitted effect of over 80% in size
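MCF7-BRCA1-FFLuc, 2000 cells/well; 2 h attach, 37 °C/5% CO2; compound 48 h; luciferase substrate 15 min; luminescence end-point. Norm. to genistein 10 microM max activation and DMSO; concentration-response curves fitted.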
Giardia killer – Giardia lamblia killing. Giardia lamblia trophozoite viability. activity change, % at 7.66 µM, hits read low. hit rate 0.15% among 340,000. AID 540267; in the data active = activity change below about -80%; inconclusive = between about -30% and that limit;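 note: parasites exposed to compound for two days anaerobically before the ATP read; % is set by controls: 0 for no effect and ±100 for the full control effect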
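Giardia lamblia trophozoites (100 cells/well) were incubated with compounds for 48 h at 37 deg C under anaerobic conditions. Viability was read as ATP content by one-step luminescence after 15-30 min at room temperature.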
IL-2 act – activators of IL-2 | IL-2 activation reporter assay, cell-based qHTS; stimulated with anti-CD3/CD4/CD28 beads; in transgenic mouse T cells | hit rate 0.065% among 360,000 | activation, % (series mostly up to about 46 µM); in the data active = activation above about 50%; inconclusive = mostly about 30% to 49%; note: 0% is about no effect
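Using fluorescent plate cytometry, EGFP and DsRed are detected in transgenic mouse T cells stimulated 18 h at 37 degrees C with antibody-coated beads after 60 min compound pretreatment.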
* marks the source's active call; other numbers are inactive results; ? = inconclusive; · = no result shown; [ ] = dose if it differs, or a comment. Unless noted, calls come from the whole dose curve; as a rule, active = well fitted curve in the direction sought with a large enough effect; inconclusive = small, poorly fitted or top-dose-only effect, or another doubt; inactive = no such curve, though single readings can be large; an effect the other way counts as inactive or inconclusive.

SMILES	rTrxR1 inhibitor	mIDH1 inhibitor	TrxR1 substrate	BRCA1 expr act	Giardia killer	IL-2 act
Cc1ccc(NC(=O)NC2CCCCC2)cc1Cl	18.1%	-1.3%	4.8%	5.01µM*	-8.8	1.9
COc1cccc(CNC(=O)Cn2nc3c(cc2=O)CCCC3)c1OC	4.9%[57.1 µM]	-16.0%	-6.8%[57.1 µM]	·	·	·
COc1ccccc1NC(=O)c1nc(S(=O)(=O)Cc2ccccc2)ncc1Cl	3.55µM*	8.4%	-0.1%	-100.7%	-16.2	-4.4
N#C/C(=C\c1cccc(Br)c1)C(=O)N1CCCCC1	14.1µM*	-7.7%	4.5%	-36.6%	-5.8	-0.8
CC(=O)c1ccc(NC(=O)Nc2cccc(Cl)c2)cc1	16.2%	3.0%	6.3%	7.08µM*	1.2	-1.7
Fc1ccc(NCc2ccccc2-c2nnc(-c3ccccc3Cl)o2)cc1	8.0%	-20.2%	-1.2%	·	·	·
CCc1c(C)nc(SCc2nc(-c3ccccc3C)no2)[nH]c1=O	0.2%[57.1 µM]	13.7%	-3.5%[57.1 µM]	·	·	·
CN(C)c1ccc(C2Nc3cccc4cccc(c34)N2)cc1	-9.0%	3.8%	-5.9%	9.9%	?	-2.9
CC(C)(C)n1ncc2c(=O)n(Cc3ccccc3F)cnc21	17.1%	·	-3.0%	·	·	·
CCc1ccc(CNC(=O)c2ccc(Cn3c(=O)c4cccn4c4cccnc43)cc2)cc1	16.9%	-13.0%	24.2%	·	·	·
CCOc1cc(C2c3c(-c4ccccc4)n[nH]c3C(=O)N2c2ccc(C(=O)O)cc2)ccc1O (stereo not given)	?	-7.1%	-5.2%	-18.5%	-15.9	0.4
Cc1cnc([N+](=O)[O-])n1CCOC(=O)NC(=O)c1c(F)cccc1F	-14.5%	-3.4%	-10.3%	0.0%	?	0.4
Cc1oc2ncn(C)c(=O)c2c1C(=O)NCc1ccc(Cl)cc1	0.7%	-8.0%	0.0%	0.0%	·	·
CS(=O)(=O)N(Cc1cccc(CN(C(C(=O)O)c2ccccc2)S(C)(=O)=O)c1)C(C(=O)O)c1ccccc1 (stereo not given)	50.1µM*	3.3%	0.8%	10.0%	13.8	-3.0
CN[C@H](C)CCC=C(C)C	15.7%	·	0.5%	-7.8%	·	·
N#CCC(=O)N/N=C/c1ccc(OS(=O)(=O)c2ccccc2)cc1	8.3%[57.1 µM]	2.0%	-7.1%	3.9%	5.0	1.1
Cc1cc(C)n(CCN(C)C(=O)CCc2nnc(CCC3CCCCC3)o2)n1	3.0%	-2.3%	1.9%	11.2µM*	-26.6	0.7
O=[N+]([O-])c1ccc(COc2cccc3cccnc23)cc1	8.9%[57.1 µM]	11.1%	10.3%[57.1 µM]	11.2µM*	-1.0	-2.2
O=C(CCS(=O)(=O)c1nc(-c2ccc3c(c2)OCO3)cc(C(F)(F)F)n1)Nc1ccccc1C(F)(F)F	200.0%	0.0%	117.1%	·	·	·
COc1ccccc1Nc1nc(-c2cccnc2)cs1	22.9%[57.1 µM]	8.8%	12.2%[57.1 µM]	10µM*	1.7	0.3
O=C(COc1ccc(Cl)cc1Cl)Nc1cccc(-c2ccc(N3CCOCC3)nn2)c1	12.2%	0.1%	0.6%	1.41µM*	-14.5	-0.8
CCCSc1nsc(NC(=O)CCC)n1	30.9%[57.1 µM]	4.9%	8.2%[57.1 µM]	1.41µM*	-4.2	1.7
Cn1c(SCC#N)nnc1-c1ccc2c(c1)OCO2	-41.6%	-0.5%	8.1%[57.1 µM]	0.2%	-0.8	-0.2
N#CCSc1nc2c(c(=O)n1Cc1ccco1)C1(CCCC1)Cc1ccccc1-2	44.7µM*	2.7%	5.9%	-34.2%	22.5	1.4
Cc1ccccc1C(=O)Nc1cccc(-c2ccc(N3CCOCC3)nn2)c1	0.7%	-13.2%	1.1%[57.1 µM]	14.1µM*	-10.3	-3.0
SMILES	rTrxR1 inhibitor	mIDH1 inhibitor	TrxR1 substrate	BRCA1 expr act	Giardia killer	IL-2 act
O=C(Nc1ccccc1)Nc1ccccc1	-1.6%	6.0%	3.3%	?	5.2	-0.6
CCOc1ccc(-c2cnc3cccnn23)cc1	·	·	·	7.08µM*	·	0.0
Cc1ccc(-c2nc(C=Nc3ccc(O)cc3)c(O)o2)cc1	4.7%	3.1%	-7.1%	-20.1%	1.8	76.5*
O=C(NC(=S)Nc1ccc(S(=O)(=O)N2CCCCCC2)cc1)c1cccs1	-31.7%	-0.9%	0.5%	-6.9%	-1.4	3.0
C/C(CCc1oc2c(Br)cc(Br)cc2c1-c1ccc(C)o1)=N\O	25.1µM*	0.0%	3.6%	-61.1%	8.0	-0.8
COc1cccc(Cn2c(Oc3cc(C)cc(C)c3)nc3c2c(=O)n(C)c(=O)n3C)c1	25.1%	4.1%	3.7%	12.9%	·	·
Cc1ccc(N2C(=O)[C@@H]3[C@H](C2=O)C2c4ccccc4C=CN2[C@@H]3C(=O)c2ccco2)c(C)c1 (stereo not given in full)	14.1µM*	-7.8%	-15.9%	-20.3%	-4.5	-0.1
CN(C)c1ccc(/C=C2\C(=O)/C(=C\c3ccc(N(C)C)cc3)c3ccccc32)cc1	6.0%	·	-11.7%	·	·	·
O=C(OCc1ccccc1)N1CCN(/[N+]([O-])=N/Oc2ccc([N+](=O)[O-])cc2[N+](=O)[O-])CC1	?	·	4.9%[0.457 µM]	0.0%	·	·
O=C(CCc1ccccc1)Nc1nc2c(F)cc(F)cc2s1	-5.6%	1.4%	-0.7%	10µM*	-12.9	-2.4
O=C(Nc1ccc2c(c1)CCC2)Nc1ccc2c(c1)OCO2	27.0%	-3.2%	0.3%	?	6.1	-1.3
COc1ccc(C)cc1NC(=O)C1CCN(S(=O)(=O)c2ccc3[nH]c4c(c3c2)CCCCC4)CC1	22.1%[57.1 µM]	6.8%	5.0%[57.1 µM]	·	·	·
Cc1ccc2c(c1)C1(C(=O)N2C)N2CC3(C)CN1CC(C)(C2)C3=O (stereo not given)	28.0%	2.5%	-0.1%	-10.8%	-6.4	-2.4
CCN(CC)C(=O)Cn1c(=O)n(CCc2ccccc2)c(=O)c2ccccc21	17.1%	3.9%	7.5%	1.9%	·	·
COc1ccc(N=Cc2nc(-c3ccccc3)oc2OC(=O)c2ccccc2)cc1	?	-4.2%	1.6%	6.31µM*	-9.5	-1.9
O=C(NCCc1c[nH]c2ccccc12)c1ccc(Cl)cc1	24.7%	9.8%	5.7%	3.55µM*	4.5	0.0
CCc1cccc(-n2nnc(-c3nsc(NC(=O)c4cccs4)n3)c2C)c1	28.0%[57.1 µM]	-2.6%	12.7%[57.1 µM]	·	·	·
Cc1cccc(NC(=O)Nc2ccc3c(c2)CCC3)c1	19.3%	4.0%	5.5%	4.47µM*	0.3	-1.0
Cc1cnc([N+](=O)[O-])n1CCOC(=O)NC(=O)c1ccccc1	15.7%	4.9%	1.5%	-15.6%	?	1.3
COC(=O)c1sc2nc(CSc3nc4ccc(C)cc4[nH]3)[nH]c(=O)c2c1C	2.7%[57.1 µM]	5.8%	-3.0%[57.1 µM]	-52.8%	-3.1	?
Cc1ccc(-c2cc(C(=O)NCc3cccs3)no2)cc1	22.4%	4.0%	6.8%	4.47µM*	12.2	-1.3
CC(=O)Nc1ccc(NC(=O)Nc2cccc(Cl)c2)cc1	29.1%	18.8%	3.5%	?	-8.3	2.4
c1ccc(CCc2nc(-c3cccnc3)no2)cc1	10.0%	2.4%	7.8%	10µM*	8.0	-1.4
CCSC(=O)N1CCN(/[N+]([O-])=N/Oc2ccc([N+](=O)[O-])cc2[N+](=O)[O-])CC1	11.2µM*	·	1.8%	-22.9%	·	·
CC(=O)Nc1ccc2c(c1)C(=O)c1ccccc1C2=O	11.6%[57.1 µM]	2.9%	5.5%[57.1 µM]	?	-26.9	-0.9
COc1cccc(-c2cc(C(=O)N3CCN(C(=O)c4ccco4)CC3)on2)c1	79.4µM*	8.2%	4.9%	26.8%	-13.6	-2.0
